The source of these data is PubChem BioAssay.

Where “and” joins values, the source holds several entries; their conditions need not be identical. Identical values can stand only once. Calls of active or inactive are those of the source. The rule behind the calls is not given here.

System in the first experiment: not listed separately
In words: altered dexamethasone sensitivity, NF-kB reporter, cell-based, luciferase, IL-1B stimulus (AID 624486).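 For percent of negative control (+Dex): 100% = mean signal of vehicle control wells on the plate.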 As to conditions: IL-1B + dexamethasone, luminescence; percent of negative control (+Dex): actives lie on both sides, concentration not given here; z-score: measured here: IL-1B alone, no Dex.
In the case of `CS(=O)(=O)CCn1c(=O)c(Oc2ccc(F)cc2F)cc2cnc(NC3CCOCC3)nc21`, the z-score was determined as 0.47 and the percent of negative control (+Dex) was 99% (inactive).

`N#Cc1c(C(=O)c2ccccc2)cnn1-c1ccccc1`: the percent of negative control (+Dex) is 106% (inactive) and the z-score came out at 1.11.

As for `O=C1NC(=Nc2ccccc2)SC1=Cc1ccc2ncccc2c1`, the percent of negative control (+Dex) was 98% (inactive) and the z-score was found to be 0.04.

Regarding `Fc1ccc(-c2c(-c3ccncc3)[nH]c3cccnc23)cc1`, the percent of negative control (+Dex) is 95% (inactive) and the z-score is 0.075.

Turning to `CC(C)Nc1ncc2cc(Oc3ccc(F)cc3F)c(=O)n(C)c2n1`, the percent of negative control (+Dex) was 95.5% (inactive) and the z-score was -0.005.

For the molecule `CC(O)CNc1cc(-c2[nH]c3cccnc3c2-c2ccc(F)cc2)ccn1` (stereo not drawn), the z-score is 0.42 and the percent of negative control (+Dex) is 106% (inactive).

For the molecule `CCOc1ccccc1CCN=C1NC(=O)C(=Cc2ccc3ncccc3c2)S1`, the z-score is -0.335 and the percent of negative control (+Dex) was 90% (inactive).

With `CCCCCNC(=O)C1CCCN2C(=O)CCC(NC(=O)C(Cc3ccc(OP(=O)(O)O)cc3)NC(C)=O)C(=O)N12` (stereo not drawn), the z-score was found to be 0.695 and the percent of negative control (+Dex) was 99% (inactive).

On to `Cn1cc(C2=C(c3cn(CCCN=C(N)N)c4ccccc34)C(=O)NC2=O)c2ccccc21`, for which the z-score turned out to be 0.295 and the percent of negative control (+Dex) is 101% (inactive).

For `Nc1c(C(=O)c2ccccc2)cnn1-c1ccc(F)cc1`, the z-score was 5.57 and the percent of negative control (+Dex) is 152% (active).

As for `CC(c1ccccc1)C(C(=O)Nc1ccc(I)cc1F)N1C(=O)NC(c2ccc(OCC(O)CO)cc2)C1=O` (stereo not drawn), the z-score was -3.5 and the percent of negative control (+Dex) was 55% (active).

In the case of `O=C1NC(=NCCc2ccc(Br)cc2)SC1=Cc1ccc2ncccc2c1`, the z-score was -0.18 and the percent of negative control (+Dex) is 99.5% (inactive).

On to `N#CCn1c(=O)c(Oc2ccc(F)cc2F)cc2cnc(NC3CCOCC3)nc21`, for which the percent of negative control (+Dex) is 97% (inactive) and the z-score was -0.11.

For `COc1ccc(F)cc1C(=O)c1cnc(NC2CCN(S(C)(=O)=O)CC2)nc1N`, the z-score is -0.18 and the percent of negative control (+Dex) is 96.5% (inactive).

In the case of `Cc1ccccc1-n1ncc(C(=O)c2ccccc2)c1N`, the z-score turned out to be 1.31 and the percent of negative control (+Dex) is 120% (inactive).

In the case of `Nc1c(C(=O)c2ccc(C#CCN3CCOCC3)cc2)cnn1-c1ccc(F)cc1`, the z-score came out at 1.64 and the percent of negative control (+Dex) was 106% (inactive).

Take `Cn1cc(C2=C(c3ccc(N)cc3)C(=O)NC2=O)c2ccccc21`: the percent of negative control (+Dex) was 100% (inactive) and the z-score was -0.99.

For `Nc1c(C(=O)c2cccc(C(O)(CO)CO)c2)cnn1-c1ccc(F)cc1`, the z-score worked out at 0.905 and the percent of negative control (+Dex) is 104% (inactive).

`Cn1cc(C2=C(c3cn(C)c4cc(C(N)=O)ccc34)C(=O)NC2=O)c2ccccc21`: the z-score is -0.22 and the percent of negative control (+Dex) is 95% (inactive).

Consider `Cn1cc(C2=C(c3cccc(Br)c3)C(=O)NC2=O)c2ccccc21`, for which the percent of negative control (+Dex) was 110% (inactive) and the z-score was -0.515.

Take `O=C1NC(=NC(CO)c2ccccc2)SC1=Cc1ccc2ncccc2c1` (stereo not drawn): the percent of negative control (+Dex) was 102% (inactive) and 96% (inactive); the z-score is 0.925 and 0.08.

For the molecule `O=C1NC(=NCc2ccccc2)SC1=Cc1ccc2ncccc2c1`, the percent of negative control (+Dex) is 92.5% (inactive) and the z-score is -0.26.

In the case of `Nc1c(C(=O)c2cccc(OCCN3CCOCC3)c2)cnn1-c1ccc(F)cc1`, the percent of negative control (+Dex) is 100% (inactive) and the z-score worked out at 0.485.

Take `COc1ccc2c(C3=C(c4cn(C)c5ccccc45)C(=O)NC3=O)cn(C)c2c1`: the percent of negative control (+Dex) is 113% (inactive) and the z-score is -1.48.

`Cn1cc(C2=C(n3ccc4ccccc43)C(=O)NC2=O)c2ccccc21`: the percent of negative control (+Dex) was 95.5% (inactive) and the z-score was determined as 0.125.

For the next experiment, the target named is Cellular tumor antigen p53 (Homo sapiens) (UniProt P04637). Description: GFP-p53 level modulators in HPV16+ cells – imaging, known kinase inhibitor set, EGFP/DsRed ratio (AID 1053116).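 Note: cells exposed to compounds for 24 h at 37 °C before reading.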 To be noted: GFP-p53 stability, stronger effect = higher value; EGFP object count: measured here: GFP-p53 positive objects count.
Chain of Cellular tumor antigen p53 (Homo sapiens) (P04637 whole entry, looked up): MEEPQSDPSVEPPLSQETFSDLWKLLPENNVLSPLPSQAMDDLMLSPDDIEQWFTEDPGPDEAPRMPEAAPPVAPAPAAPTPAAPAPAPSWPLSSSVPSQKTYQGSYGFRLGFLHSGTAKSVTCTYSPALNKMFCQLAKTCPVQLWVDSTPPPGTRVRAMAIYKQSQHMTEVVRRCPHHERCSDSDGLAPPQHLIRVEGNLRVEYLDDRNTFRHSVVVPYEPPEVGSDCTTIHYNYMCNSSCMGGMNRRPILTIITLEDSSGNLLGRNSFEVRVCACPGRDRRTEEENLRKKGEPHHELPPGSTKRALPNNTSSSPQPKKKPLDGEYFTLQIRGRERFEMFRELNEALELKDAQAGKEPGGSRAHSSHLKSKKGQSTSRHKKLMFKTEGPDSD
As to `Cn1cc(C2=C(c3cccnc3)C(=O)NC2=O)c2ccccc21`, the EGFP object count came out at 8.5 and the EGFP/DsRed ratio is 0.135 (inactive).

As for `COc1cc[nH]c1C=C1C(=O)Nc2ccccc21`, the EGFP object count turned out to be 6 and the EGFP/DsRed ratio was 0.263 (inactive).

In the case of `O=C1NC(=NCCc2cccs2)SC1=Cc1ccc2ncccc2c1`, the EGFP/DsRed ratio is 0.079 (inactive) and the EGFP object count was 4.5.

With `COc1cc(F)c(F)cc1C(=O)c1cnc(NC2CCN(S(C)(=O)=O)CC2)nc1N`, the EGFP object count came out at 1 and the EGFP/DsRed ratio was 0.11 (inactive).

For the molecule `COc1ccccc1CN=C1NC(=O)C(=Cc2ccc3ncccc3c2)S1`, the EGFP/DsRed ratio was 0.187 (inactive) and the EGFP object count worked out at 4.5.

Regarding `COc1cccc(C2=C(c3cn(C)c4cccc(OC)c34)C(=O)NC2=O)c1`, the EGFP object count was 9 and the EGFP/DsRed ratio is 0.102 (inactive).

Take `Cn1cc(C2=C(Nc3ccccc3)C(=O)NC2=O)c2ccccc21`: the EGFP object count was 7 and the EGFP/DsRed ratio was 0.118 (inactive).

On to `Cn1cc(C2=C(c3ccccc3)C(=O)NC2=O)c2ccccc21`, for which the EGFP/DsRed ratio is 0.26 (inactive) and the EGFP object count is 9.5.

Consider `COc1ccc(CCN=C2NC(=O)C(=Cc3ccc4ncccc4c3)S2)cc1`, for which the EGFP/DsRed ratio is 0.381 (inactive) and the EGFP object count was 3.

On to `CC(=C1SC(=NCc2cccs2)NC1=O)c1ccc2ncccc2c1`, for which the EGFP/DsRed ratio was 0.0357 (inactive) and the EGFP object count was 5.

As for `COc1ccccc1CCN=C1NC(=O)C(=Cc2ccc3ncccc3c2)S1`, the EGFP object count was 5 and the EGFP/DsRed ratio was 0.0846 (inactive).

On to `COc1cc[nH]c1C=C1C(=O)Nc2ccc(F)c(C#CC3(O)CCOCC3)c21`, for which the EGFP/DsRed ratio is 0.109 (inactive) and the EGFP object count came out at 6.

Turning to `Cn1cc(C2=C(c3c4n(c5ccccc35)CCCC4)C(=O)NC2=O)c2ccccc21`, the EGFP object count worked out at 5.5 and the EGFP/DsRed ratio is 0.0663 (inactive).

For the molecule `O=[N+]([O-])c1ccc2c(c1)C(c1ccccc1Cl)=Nc1c(n[nH]c1-c1cccnc1)N2`, the EGFP/DsRed ratio is 0.194 (inactive) and the EGFP object count came to 8.

`CS(=O)(=O)CCn1c(=O)c(Oc2ccc(F)cc2F)cc2cnc(NC3CCOCC3)nc21`: the EGFP object count stood at 2 and the EGFP/DsRed ratio was 0.0579 (inactive).

Regarding `N#Cc1c(C(=O)c2ccccc2)cnn1-c1ccccc1`, the EGFP object count was 7 and the EGFP/DsRed ratio was 0.125 (inactive).

As to `O=C1NC(=Nc2ccccc2)SC1=Cc1ccc2ncccc2c1`, the EGFP/DsRed ratio is 0.0469 (inactive) and the EGFP object count came out at 3.

Take `Fc1ccc(-c2c(-c3ccncc3)[nH]c3cccnc23)cc1`: the EGFP/DsRed ratio was 0.15 (inactive) and the EGFP object count was found to be 6.

Turning to `CC(C)Nc1ncc2cc(Oc3ccc(F)cc3F)c(=O)n(C)c2n1`, the EGFP object count stood at 1 and the EGFP/DsRed ratio was 0.00675 (inactive).

As for `CC(O)CNc1cc(-c2[nH]c3cccnc3c2-c2ccc(F)cc2)ccn1` (stereo not drawn), the EGFP object count was 4 and the EGFP/DsRed ratio is 0.042 (inactive).

As to `CCOc1ccccc1CCN=C1NC(=O)C(=Cc2ccc3ncccc3c2)S1`, the EGFP/DsRed ratio is 0.141 (inactive) and the EGFP object count came to 11.5.

As for `CCCCCNC(=O)C1CCCN2C(=O)CCC(NC(=O)C(Cc3ccc(OP(=O)(O)O)cc3)NC(C)=O)C(=O)N12` (stereo not drawn), the EGFP object count came out at 3.5 and the EGFP/DsRed ratio is 0.227 (inactive).

For `Cn1cc(C2=C(c3cn(CCCN=C(N)N)c4ccccc34)C(=O)NC2=O)c2ccccc21`, the EGFP object count worked out at 7.5 and the EGFP/DsRed ratio was 0.202 (inactive).

As for `Nc1c(C(=O)c2ccccc2)cnn1-c1ccc(F)cc1`, the EGFP/DsRed ratio is 0.17 (inactive) and the EGFP object count is 5.

Consider `CC(c1ccccc1)C(C(=O)Nc1ccc(I)cc1F)N1C(=O)NC(c2ccc(OCC(O)CO)cc2)C1=O` (stereo not drawn), for which the EGFP/DsRed ratio was 0.306 (inactive) and the EGFP object count was 5.

`O=C1NC(=NCCc2ccc(Br)cc2)SC1=Cc1ccc2ncccc2c1`: the EGFP/DsRed ratio is 0.0813 (inactive) and the EGFP object count amounted to 3.

`N#CCn1c(=O)c(Oc2ccc(F)cc2F)cc2cnc(NC3CCOCC3)nc21`: the EGFP/DsRed ratio is 0.064 (inactive) and the EGFP object count worked out at 2.5.

In the case of `COc1ccc(F)cc1C(=O)c1cnc(NC2CCN(S(C)(=O)=O)CC2)nc1N`, the EGFP object count came to 4.5 and the EGFP/DsRed ratio was 0.0651 (inactive).

Consider `Cc1ccccc1-n1ncc(C(=O)c2ccccc2)c1N`, for which the EGFP object count stood at 5 and the EGFP/DsRed ratio is 0.225 (inactive).

As to `Nc1c(C(=O)c2ccc(C#CCN3CCOCC3)cc2)cnn1-c1ccc(F)cc1`, the EGFP/DsRed ratio was 0.119 (inactive) and the EGFP object count was 4.5.

In the case of `Cn1cc(C2=C(c3ccc(N)cc3)C(=O)NC2=O)c2ccccc21`, the EGFP/DsRed ratio is 0.493 (inactive) and the EGFP object count amounted to 28.5.

For the molecule `Nc1c(C(=O)c2cccc(C(O)(CO)CO)c2)cnn1-c1ccc(F)cc1`, the EGFP/DsRed ratio was 0.0614 (inactive) and the EGFP object count was determined as 3.

With `Cn1cc(C2=C(c3cn(C)c4cc(C(N)=O)ccc34)C(=O)NC2=O)c2ccccc21`, the EGFP object count came to 56.5 and the EGFP/DsRed ratio is 0.829 (active).

In the case of `Cn1cc(C2=C(c3cccc(Br)c3)C(=O)NC2=O)c2ccccc21`, the EGFP object count was 3.5 and the EGFP/DsRed ratio is 0.13 (inactive).

With `O=C1NC(=NC(CO)c2ccccc2)SC1=Cc1ccc2ncccc2c1` (stereo not drawn), the EGFP/DsRed ratio is 0.088 (inactive) and 0.122 (inactive); the EGFP object count is 4 and 5.5.

For the molecule `O=C1NC(=NCc2ccccc2)SC1=Cc1ccc2ncccc2c1`, the EGFP/DsRed ratio is 0.173 (inactive) and the EGFP object count is 7.

Turning to `Nc1c(C(=O)c2cccc(OCCN3CCOCC3)c2)cnn1-c1ccc(F)cc1`, the EGFP object count amounted to 4 and the EGFP/DsRed ratio was 0.127 (inactive).

In the case of `COc1ccc2c(C3=C(c4cn(C)c5ccccc45)C(=O)NC3=O)cn(C)c2c1`, the EGFP/DsRed ratio is 0.456 (inactive) and the EGFP object count stood at 66.

On to `Cn1cc(C2=C(n3ccc4ccccc43)C(=O)NC2=O)c2ccccc21`, for which the EGFP object count amounted to 4 and the EGFP/DsRed ratio is 0.178 (inactive).
